# Reference: ChEMBL document CHEMBL3988442, “University of Dundee, Small-Polar-MMV Screening Library” (2021)
# Hit rate of the full screen: of about 48,000 compounds, about 13,000 (27%) showed an effect of 50% or more. This is one part of the list.
# Test system: Wolbachia pipientis
# Assay: Anti-Wolbachia Cell-Based Screen
# Type: functional
# Design: scale not given: in the data most compounds retested in dose-response had high values
# Conditions: 5 µM
row,SMILES,Percent Effect
1,COc1ccc2c(c1)OCC(Cc1cnc(N)c(C)c1)C2 (stereo not drawn),16.7%
2,O=C(c1cc(F)ccc1F)C1CCN(C(=O)c2ccco2)CC1,137.2%
3,CC(C)COC(C)C(=O)NCc1ccccc1 (stereo not drawn),129.5%
4,OCC1(Cc2ccc(Cl)cc2)CCN(Cc2cccnc2)CC1,-27.42%
5,CC1=C(CCN2CCCC(O)C2)C(C)(C)CCC1 (stereo not drawn),-3.829%
6,COCc1ccc(C(=O)N2CCN(CC=C(C)C)[C@@H]3CS(=O)(=O)C[C@@H]32)o1,-1.241%
7,CCOCc1nc2c(c(NCCNC(C)=O)n1)CCN(C(C)=O)CC2,14.8%
8,CO[C@@H]1CC[C@@H](NS(=O)(=O)c2cn(C)nc2C)[C@H]1O,86.74%
9,CN(C)CCNC(=O)c1ccc(OC2CCN(C3CCC3)CC2)c(Cl)c1,-4.706%
10,O=C(O)C(F)(F)F.O=C(O)C(F)(F)F.O=C(c1ccncc1)N1CCCn2c(CN3CCCC3)nnc2C1,-6.384%
11,CC(C)Cc1cc(C(=O)NCC(c2ccc(F)cc2)N(C)C)n(C)n1 (stereo not drawn),-14.68%
12,COCCN1CCC2(CC1)CN(CCn1cccn1)C(=O)CO2.O=C(O)C(F)(F)F,-17.67%
13,COCCN(CCC#N)S(=O)(=O)c1cc(F)ccc1F,6.072%
14,CCSc1nnc(N2CCN(c3ccccc3)CC2)s1,-16.68%
15,COc1cccc(CC(=O)N2CCCC(c3n[nH]c4nccnc34)C2)c1 (stereo not drawn),81.22%
16,O=c1[nH]nc2c(S(=O)(=O)N3CCCCC3)cccn12,132.6%
17,CC(=O)N1CCN(CC(=O)NCCCN(C)c2ccccc2)CC1,-6.128%
18,CC(C)[C@H]1CN(Cc2ccccn2)C[C@@H]1NC(=O)CC1CCC1,-7.125%
19,Cc1ncccc1OC1(C(=O)NCCNc2ccccc2)CCNCC1,-10.51%
20,O=C(NCC1(Sc2ccccc2)CC1)c1c[nH]nn1,96.18%
21,COCCNC(=O)c1nc2c(s1)CCCN2c1ccc(C)nn1,1.037%
22,CC(=O)N1CCC(NCc2cccnc2N(C)Cc2ccccc2)CC1,-20.17%

row,SMILES,Percent Effect
1,CC1CCCCN1C(=O)c1ccc(Br)s1 (stereo not drawn),10.55%
2,O=C(O)C(F)(F)F.O=S(=O)(NC[C@]12COC[C@H]1CN(c1ncc(F)cn1)C2)C1CC1,7.707%
3,Cc1noc(C)c1CN1CCc2ncnc(-c3ccncc3)c2CC1.O=C(O)C(F)(F)F.O=C(O)C(F)(F)F,90.01%
4,O=C(Nc1nnc(N2CCCCC2)[nH]1)c1cccs1,3.867%
5,Cc1ccc(CN2CCOC3(CCN(C(=O)C4CCOC4)CC3)C2)cc1.O=C(O)C(F)(F)F (stereo not drawn),2.988%
6,Cc1c(C2CCCN(C(=O)Cc3ccccn3)C2)n2c(nc1=O)CCC2.Cl (stereo not drawn),-12.52%
7,Cc1cc(N2CCN(C(=O)Cc3ccc4c(c3)OCO4)CC2)cc(C)n1,-8.837%
8,CC(C)COC(C)C(=O)NCCNC(=O)C(C)C (stereo not drawn),90.67%
9,COC(=O)C1CCN(c2cc(C)nc(-c3ccncc3)n2)CC1,111%
10,CCN(C(C)c1cccc(O)c1)S(=O)(=O)c1cccnc1 (stereo not drawn),-1.511%
11,Cc1nc(Nc2nccs2)cc(C2CN(C(C)C)C2)n1,64.11%
12,CC(=O)N(C)c1nc(CN2CCOC(Cn3cc(C)cn3)C2)cs1 (stereo not drawn),-3.323%
13,O=C(CN1CCCCC1Cn1cncn1)NCc1ccccn1 (stereo not drawn),-8.236%
14,Cc1ccc(OC2(C(=O)N(C)Cc3ccoc3)CCNCC2)cc1,-12.66%
15,Cc1cc(C(=O)N2C[C@@H]3CN(S(C)(=O)=O)CCO[C@@H]3C2)c(C)o1,-7.965%
16,CC(C)C1CN(C(=O)c2ccccc2)CCS1 (stereo not drawn),-3.784%
17,O=C(c1sccc1Br)N1CCOCC1,7.49%
18,COc1cccc(CC(=O)NCCc2nnc3n2CCCCC3)c1,-1.985%
19,COc1cc(C)nc(N2CCN(C(=O)CCc3ccsc3)CC2)n1,17.96%
20,Cc1cccc(C(C(=O)NC(C)(C)CN2CCOCC2)N(C)C)c1 (stereo not drawn),112.8%
21,Cc1c(-c2ccncc2)n[nH]c1NC(=O)CCOC(C)C,-12.27%
22,Cc1cc2ccccc2n1CCC(=O)N1CCCC(O)(CN(C)C)CC1 (stereo not drawn),-7.968%

row,SMILES,Percent Effect
1,Cc1ccc(C(=O)NCCC(C)C)cc1NS(C)(=O)=O,-0.7863%
2,NC(=O)CN1CCC(C(=O)NCc2ccc3c(c2)OCCCO3)CC1,-4.067%
3,N#Cc1cccnc1N1CCN(C(=O)c2cccs2)CC1,-4.28%
4,CC(NCCNS(=O)(=O)c1cccc(Cl)c1)C1CCOCC1 (stereo not drawn),-16.43%
5,CC(=O)N1CC[C@@H]2O[C@H](C(=O)Nc3nc(C)cs3)C[C@@H]21,101%
6,c1ccc(-c2noc(C3CCN(CCn4cccn4)CC3)n2)cc1,4.986%
7,O=C1C[C@H]2CC[C@@H](CN1)N2C(=O)CCCc1ccc(Cl)cc1,109.6%
8,O=C(O)C(F)(F)F.O=C(O)C(F)(F)F.c1cncc(CN2CCc3ncnc(C4CC4)c3CC2)c1,8.838%
9,COc1ncc(C2(O)CCN(Cc3ccc(F)c(F)c3)CC2)c(OC)n1.Cl,122.5%
10,CSCCC(O)C(=O)N1CCN(Cc2cccc(Cl)c2)CC1 (stereo not drawn),8.238%
11,O=C(O)C(F)(F)F.O=C(c1ccco1)N1CCOCC2(CCN(C3CCOCC3)C2)C1 (stereo not drawn),7.241%
12,Cc1ccc(NC2CCN(C(=O)COc3ccccc3)CC2)nn1,80.33%
13,Nc1nc2c(c(NCc3ccc(C(=O)N4CCCC4)cc3)n1)CCCC2,-8.867%
14,CCS(=O)(=O)N1CCOC2(CCCN(c3ccc(C)nn3)C2)C1.O=C(O)C(F)(F)F (stereo not drawn),0.7716%
15,Cc1nc(CNC(=O)CCN2CCN(c3ccccn3)CC2)oc1C,-3.101%
16,COc1ccc(Cl)cc1-c1cc(NC(=O)CNC(=O)C2CC2)[nH]n1,-9.759%
17,CC(CCn1cccn1)NCc1n[nH]c2c1CCCCC2 (stereo not drawn),-18.85%
18,CC(C)OCc1cccc(NC(=O)N(C)Cc2ncnn2C)c1,-5.342%
19,CC(NCc1cnn(C)c1)c1noc(-c2ccc(Cl)cc2)n1 (stereo not drawn),2.096%
20,CN1CCN(C(=O)c2cccc(OCc3cscn3)c2)CC1,-0.311%
21,Cc1nc2ncnn2c(C)c1CCC(=O)Nc1cccn(C)c1=O,1.385%
22,Cc1nn(C)c(N(C)C)c1CNCc1cccc(Br)c1,-4.706%

row,SMILES,Percent Effect
1,Cc1nnc(N2CCCC(CS(N)(=O)=O)C2)c(C#N)c1C (stereo not drawn),-0.6364%
2,CCc1ccc(C(=O)N2CCN(CCS(C)(=O)=O)CC2)o1,-5.31%
3,CCOC(C)c1noc(CN(C)C(=O)c2cc3ccccn3c2)n1 (stereo not drawn),5.368%
4,c1ccc(-c2ncc(CNC3CCc4ncnn4C3)cn2)cc1 (stereo not drawn),5.444%
5,CN1CCN(C2COC3(CCN(c4ccc(C#N)cc4)CC3)C2)CC1.O=C(O)C(F)(F)F (stereo not drawn),99.27%
6,FC(F)Oc1ccccc1CNCc1cc(Br)c2c(c1)OCO2,6.017%
7,CC(NC(=O)COc1ccc(F)cc1)c1nnc2n1CCCCC2 (stereo not drawn),-2.87%
8,Cc1noc(C)c1CN1CC2(CCN(C(=O)c3ccoc3C)C2)CC1=O (stereo not drawn),-6.391%
9,CC(c1cccnc1)N1CCN(C(=O)NCc2cnn(C)c2)CC1 (stereo not drawn),-9.128%
10,CC(C(=O)NCc1ccnc(OC2CCCC2)c1)n1cncn1 (stereo not drawn),10.69%
11,Cc1cc(CN[C@H](C(N)=O)[C@@H](C)O)c(C)s1,-13.15%
12,O=C1NCCCC12CCN(Cc1ccc(SC3CCCCC3)o1)C2 (stereo not drawn),4.336%
13,CC(=O)NCCc1ccc(S(=O)(=O)N(C)C(C)CC(C)C)s1 (stereo not drawn),2.114%
14,Cc1ccc2nc(CN3CCCC3c3cccnc3)cc(O)c2c1 (stereo not drawn),7.141%
15,O=C(Cc1ccc2c(c1)OCCCO2)Nc1nnn[nH]1,102.7%
16,O=C(NCCNc1ncccn1)C1CCN(C(=O)N2CCCC2)CC1,88.68%
17,CCN1Cc2ccccc2CC2(CCN(CC3CCC3)CC2)C1=O,112.5%
18,CCc1nc(N)nc(N(C)Cc2nncn2CCOC)c1C,-4.118%
19,CCn1ccc2ccnc(CC3CN(C(=O)c4cnco4)C3)c21,144.4%
20,CCS(=O)(=O)NCCNC(=O)c1cc(Cl)c2c(c1)OCCCO2,12.52%
21,c1ccc2c(c1)OCCCC2NCc1nnc2n1CCCCC2 (stereo not drawn),-26%
22,COCCNc1ccccc1CNC(=O)NCc1nc(C)c(C)s1,-3.267%

row,SMILES,Percent Effect
1,COCC(=O)Nc1cnc(N2CCN(c3ccccc3)CC2)nc1,-8.386%
2,COc1ccccc1OC1(C(=O)O)CCN(c2ccccn2)CC1,-33.54%
3,Cc1cccc(CN2CCC3(CCCN(C(=O)NC(C)C)C3)C2=O)n1.O=C(O)C(F)(F)F (stereo not drawn),-6.059%
4,CCS(=O)(=O)N1CCc2c(COCc3ccncc3)cncc2C1,118.3%
5,CC(O)CN1CCN(C(=O)CCOc2ccccc2F)CC1 (stereo not drawn),109.3%
6,Cc1cc(NCC2CCCO2)cc(=O)n1C (stereo not drawn),135.4%
7,CCc1csc(CCNC(=O)CC2CCN(C(C)C)CC2)n1,8.427%
8,CCc1noc(C)c1C(=O)NCc1cc[nH]n1,-9.348%
9,CC(C)N1CCO[C@@H]2CN(S(=O)(=O)c3cccs3)CC[C@@H]2C1.O=C(O)C(F)(F)F,96.63%
10,NC(=O)C1(CCCc2cccnc2)CCCN(c2ncccn2)C1 (stereo not drawn),-4.242%
11,O=C(CS(=O)(=O)Cc1ccc(F)cc1)NCc1ccccc1F,-12.49%
12,O=C(CN1CCCC(c2noc(C3CC3)n2)C1)N1CCCC1 (stereo not drawn),-17.34%
13,Cc1cc(C)c2cc(CNCC3CCCO3)c3nn(C)c(=O)n3c2c1 (stereo not drawn),-6.505%
14,c1ccc(-n2cc(CN3CCCC(Cn4cncn4)C3)nn2)cc1 (stereo not drawn),6.927%
15,COc1cc(CNCc2c(C)nn(CC(C)C)c2N(C)C)ccn1,90.35%
16,CCN1CC2(CCN(C(=O)C(C)Oc3cccc(Cl)c3)CC2)OC1=O (stereo not drawn),-19.97%
17,CCOC1CCN(C(=O)c2c(Cl)c3ccccc3n2C)CC1,4.018%
18,COCC(=O)N1CCCN(Cc2cc(O)c3ccccc3n2)CC1,-35.6%
19,Cc1ccc(N2CCN(C(=O)C3CN(C)C(=O)N3)CC2=O)cc1 (stereo not drawn),99.53%
20,CC(Cn1cccn1)NC(=O)Nc1ccc(F)cc1 (stereo not drawn),5.847%
